Measured values reported in PubChem BioAssay AID588800 (Johns Hopkins Ion Channel Center, 2011).
The source made the active and inactive calls.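 Rule for the calls: active = peak inhibition of the KCNQ2 potassium channel above 30% at some tested dose, plus a fitted dose response curve; inactive = no inhibition at any dose, or no curve.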

Target: Potassium voltage-gated channel subfamily KQT member 2 (Rattus norvegicus) (UniProt O88943)
Assay: rat KCNQ2 channel inhibition, SAR follow-up, selectivity assay for KCNK9 inhibitor project, cell-based, FluxOR thallium flux, CRC set 2 (AID 588800)
Settings: KCNQ2-expressing cells; series mostly up to 30 µM

Chain of Potassium voltage-gated channel subfamily KQT member 2 (Rattus norvegicus) (O88943 whole entry, looked up): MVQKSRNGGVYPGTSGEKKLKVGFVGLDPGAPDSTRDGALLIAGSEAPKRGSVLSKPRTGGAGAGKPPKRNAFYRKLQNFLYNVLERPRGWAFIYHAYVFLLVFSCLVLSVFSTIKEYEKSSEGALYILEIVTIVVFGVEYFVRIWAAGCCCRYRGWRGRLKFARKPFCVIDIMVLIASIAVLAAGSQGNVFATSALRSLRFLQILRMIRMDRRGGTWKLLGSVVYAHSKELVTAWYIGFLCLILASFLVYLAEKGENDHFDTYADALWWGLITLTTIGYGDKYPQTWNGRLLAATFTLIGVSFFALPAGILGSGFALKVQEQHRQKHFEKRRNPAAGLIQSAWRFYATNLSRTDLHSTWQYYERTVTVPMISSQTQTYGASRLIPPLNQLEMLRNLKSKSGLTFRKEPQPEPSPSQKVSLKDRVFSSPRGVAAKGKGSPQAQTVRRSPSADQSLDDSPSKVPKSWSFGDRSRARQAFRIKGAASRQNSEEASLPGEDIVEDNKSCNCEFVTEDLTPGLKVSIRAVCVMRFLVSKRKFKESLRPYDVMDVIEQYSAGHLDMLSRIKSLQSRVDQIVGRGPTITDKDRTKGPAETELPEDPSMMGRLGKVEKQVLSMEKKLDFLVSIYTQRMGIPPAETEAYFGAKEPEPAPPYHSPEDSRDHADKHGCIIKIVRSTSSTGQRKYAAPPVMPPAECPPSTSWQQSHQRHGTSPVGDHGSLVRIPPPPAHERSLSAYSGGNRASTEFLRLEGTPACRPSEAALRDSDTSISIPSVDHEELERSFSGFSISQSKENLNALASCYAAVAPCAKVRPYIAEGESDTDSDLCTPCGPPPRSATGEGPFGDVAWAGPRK

outcome, inactive:
CC(C)(C)c1ccc(C(=O)Nc2cccc(NC(=O)c3ccccc3)c2)cc1
Cc1cccc(C(=O)Nc2cccc(NC(=O)c3ccco3)c2)c1
CCOc1ccc(NC(=O)c2cccc(NC(=O)C3CCCC3)c2)cc1
COc1ccccc1NC(=O)c1cccc(NC(=O)C2CCCCC2)c1
CC(C1CC2CCC1C2)n1c(-c2ccc(Cl)cc2)n[nH]c1=S (stereo not drawn)
CC(c1ccccc1)n1c(-c2ccco2)n[nH]c1=S (stereo not drawn)
Cc1cccc(C(=O)Nc2cccc(NC(=O)c3ccccc3C)c2)c1
CC(C1CC2CCC1C2)n1c(C2CCOC2)n[nH]c1=S (stereo not drawn)
O=C(Nc1cccc(NC(=O)c2ccccc2Cl)c1)c1ccccc1
CC(C1CC2CCC1C2)n1c(-c2ccccc2)n[nH]c1=S (stereo not drawn)
O=C(Nc1ccccc1Cl)c1cccc(NC(=O)C2CCCC2)c1
COc1ccccc1NC(=O)c1cccc(NC(=O)c2ccccc2C(F)(F)F)c1
O=C(Nc1cccc(NC(=O)c2ccccc2C(F)(F)F)c1)c1ccccc1
Cc1cccc(C(=O)Nc2cccc(NC(=O)c3cccc(C(F)(F)F)c3)c2)c1
CC(C1CC2CCC1C2)n1c(-c2ccccc2Cl)n[nH]c1=S (stereo not drawn)
COc1ccc(C(=O)Nc2cccc(NC(=O)c3cccc(C)c3)c2)cc1
CCOc1ccccc1NC(=O)c1cccc(NC(=O)c2ccccc2C(F)(F)F)c1
Cc1cccc(-c2n[nH]c(=S)n2C(C)C2CC3CCC2C3)c1 (stereo not drawn)
